Reference: the supplement of paper PMC10849652
The full data set covers some 7,900 targets. This sample favours those with a hit. About 0.6% of all pairs of compound and target were hits. Unmarked numbers belong to inactive results.

What was measured:
Test in all cases: log2 fold change, soluble protein after heating vs DMSO (PISA); higher = thermal stabilisation; K562 cells, 10 uM, 30 min; active = over 0.2 and 3.5 SD of the protein, either way, in both replicates (recomputed)
IRAK-1-4 Inhibitor I = compound: C1COCCN1CCN2C3=CC=CC=C3N=C2NC(=O)C4=CC(=CC=C4)[N+](=O)[O-] [IRAK-1-4 Inhibitor I]
In short: (§1)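 Values are thermal stability changes relative to control samples and are taken from duplicates. They are stated as log2 fold changes. Before quantification by TMTpro 16plex LC-MS/MS with equalised channel sums, K562 cells at 2×10^6 cells/mL were treated with 10 μM compound for 30 min, heated in aliquots for 3 min across 48°C-58°C, pooled, extracted in PBS with 0.5% NP-40 at 4°C, and centrifuged at 21,000xg for 90 min to give the soluble supernatant.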

ibrutinib = compound: C=CC(=O)N1CCC[C@@H](n2nc(-c3ccc(Oc4ccccc4)cc3)c3c(N)ncnc32)C1 [ibrutinib]
In short: as §1

[1] = compound: CC(=O)c1cnc2ccc(-c3cc(Cl)c(O)c(Cl)c3)nc2c1N[C@H]1CC[C@H](CN(C)C)CC1
In short: as §1

ralimetinib = compound: CC(C)(C)Cn1c(N)nc2ccc(-c3[nH]c(C(C)(C)C)nc3-c3ccc(F)cc3)nc21 [ralimetinib]
In short: as §1

[2] = compound: CC(C)(O)CC(=O)NCCn1ccc2ncnc(Nc3ccc(Oc4cccc(C(F)(F)F)c4)c(Cl)c3)c21
In short: as §1

[3] = compound: CC(C)C1=C2N=C(C=C(N2N=C1)NCC3=CC=CC=C3)NCCCCCCN
In short: as §1

[4] = compound: CC(C)C[C@@H](C=O)NC(=O)[C@H](CC(C)C)NC(=O)[C@H](CC(C)C)NC(=O)OCc1ccccc1
In short: as §1

pinometostat = compound: CC(C)N(C[C@H]1O[C@@H](n2cnc3c(N)ncnc32)[C@H](O)[C@@H]1O)[C@H]1C[C@@H](CCc2nc3cc(C(C)(C)C)ccc3[nH]2)C1 [pinometostat]
In short: as §1

[5] = compound: CC1=C(C(CC(=O)N1)C2=CC=C(C=C2)C(F)(F)F)C(=O)NC3=C(C=C4C(=C3)C=NN4)F
In short: as §1

[6] = compound: CC1=C(C2=C(C=C1)C(=O)C3=CC=CC=C3N2CCCN)C
In short: as §1

[7] = compound: CC1=C(C=C(C=C1)NC(=O)C2=CC(=CC=C2)C(C)(C)C#N)NC3=CC4=C(C=C3)N=CN(C4=O)C
In short: as §1

[8] = compound: CC1=C(C=C(C=C1)NC(=O)C2=CC(=CC=C2)N(C)C)NC(=O)C3=CC=C(C=C3)O
In short: as §1

[9] = compound: CC1=CC=C(C=C1)SC2=C3C=C(SC3=CN=C2)C(=O)N
In short: as §1

[10] = compound: CC1=NC(=CC=C1)C2=C(N=C(N2)C(C)(C)C)C3=CC4=NC=CN=C4C=C3
In short: as §1

Nexturastat A = compound: CCCCN(Cc1ccc(C(=O)NO)cc1)C(=O)Nc1ccccc1 [Nexturastat A]
In short: as §1

vemurafenib = compound: CCCS(=O)(=O)Nc1ccc(F)c(C(=O)c2c[nH]c3ncc(-c4ccc(Cl)cc4)cc23)c1F [vemurafenib]
In short: as §1

[11] = compound: CCCS(=O)(=O)Nc1ccc(F)c(C(=O)c2c[nH]c3ncc(Cl)cc23)c1F
In short: as §1

[12] = compound: CCCc1cc(C)[nH]c(=O)c1CNC(=O)c1cc(-c2ccnc(N3CCN(C)CC3)c2)cc2c1cnn2C(C)C
In short: as §1

givinostat = compound: CCN(CC)Cc1ccc2cc(COC(=O)Nc3ccc(C(=O)NO)cc3)ccc2c1 [givinostat]
In short: as §1

barasertib = compound: CCN(CCCOc1ccc2c(Nc3cc(CC(=O)Nc4cccc(F)c4)[nH]n3)ncnc2c1)CCOP(=O)(O)O [barasertib]
In short: as §1

Sequence of UniProt Q9NRD1 (Q9NRD1 whole entry, looked up): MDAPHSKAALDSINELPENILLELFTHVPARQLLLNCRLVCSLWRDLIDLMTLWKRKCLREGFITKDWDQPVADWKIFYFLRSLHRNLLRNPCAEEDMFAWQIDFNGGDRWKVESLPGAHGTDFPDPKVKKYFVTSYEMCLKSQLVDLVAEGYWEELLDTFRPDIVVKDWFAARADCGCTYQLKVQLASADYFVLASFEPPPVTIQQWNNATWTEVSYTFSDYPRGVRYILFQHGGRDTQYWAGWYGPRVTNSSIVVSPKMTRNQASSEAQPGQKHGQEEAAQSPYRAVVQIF
Sequence of UniProt Q03014 (Q03014 whole entry, looked up): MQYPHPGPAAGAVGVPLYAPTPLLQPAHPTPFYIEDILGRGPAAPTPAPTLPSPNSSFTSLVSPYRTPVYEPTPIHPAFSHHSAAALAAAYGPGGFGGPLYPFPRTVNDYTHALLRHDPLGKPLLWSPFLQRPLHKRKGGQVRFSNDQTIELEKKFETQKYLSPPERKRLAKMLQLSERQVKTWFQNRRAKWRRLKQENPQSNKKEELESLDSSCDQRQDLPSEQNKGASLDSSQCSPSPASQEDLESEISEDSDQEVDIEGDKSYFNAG
Sequence of UniProt Q9NZC3 (Q9NZC3 whole entry, looked up): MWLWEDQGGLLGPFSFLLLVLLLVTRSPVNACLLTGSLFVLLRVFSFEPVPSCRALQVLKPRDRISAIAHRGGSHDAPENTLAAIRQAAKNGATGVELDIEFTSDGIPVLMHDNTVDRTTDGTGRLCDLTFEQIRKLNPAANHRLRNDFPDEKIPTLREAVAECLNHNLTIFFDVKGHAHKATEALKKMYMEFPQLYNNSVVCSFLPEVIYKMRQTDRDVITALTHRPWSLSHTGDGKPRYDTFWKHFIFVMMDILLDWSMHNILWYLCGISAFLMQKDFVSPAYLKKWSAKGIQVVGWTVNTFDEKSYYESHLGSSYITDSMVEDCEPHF
Sequence of UniProt Q9NP66 (Q9NP66 whole entry, looked up): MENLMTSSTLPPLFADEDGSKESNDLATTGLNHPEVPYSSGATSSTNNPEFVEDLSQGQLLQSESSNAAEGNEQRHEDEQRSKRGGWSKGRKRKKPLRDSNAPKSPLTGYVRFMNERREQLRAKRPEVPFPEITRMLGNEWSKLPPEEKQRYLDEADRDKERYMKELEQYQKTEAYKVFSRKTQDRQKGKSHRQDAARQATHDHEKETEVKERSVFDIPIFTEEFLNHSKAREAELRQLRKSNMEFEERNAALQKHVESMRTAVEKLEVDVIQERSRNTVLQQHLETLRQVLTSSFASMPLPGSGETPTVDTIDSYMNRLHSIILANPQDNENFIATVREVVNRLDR
Sequence of UniProt P60520 (P60520 whole entry, looked up): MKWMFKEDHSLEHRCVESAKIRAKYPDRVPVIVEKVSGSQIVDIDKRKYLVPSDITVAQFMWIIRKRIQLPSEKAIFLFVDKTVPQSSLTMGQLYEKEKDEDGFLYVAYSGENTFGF
Sequence of UniProt Q16774 (Q16774 whole entry, looked up): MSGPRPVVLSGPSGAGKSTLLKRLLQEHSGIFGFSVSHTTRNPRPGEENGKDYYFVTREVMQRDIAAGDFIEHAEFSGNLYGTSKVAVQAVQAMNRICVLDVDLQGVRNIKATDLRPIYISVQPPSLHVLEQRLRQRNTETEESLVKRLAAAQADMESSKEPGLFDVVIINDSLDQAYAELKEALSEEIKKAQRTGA
Sequence of UniProt P21333 (P21333 whole entry, looked up): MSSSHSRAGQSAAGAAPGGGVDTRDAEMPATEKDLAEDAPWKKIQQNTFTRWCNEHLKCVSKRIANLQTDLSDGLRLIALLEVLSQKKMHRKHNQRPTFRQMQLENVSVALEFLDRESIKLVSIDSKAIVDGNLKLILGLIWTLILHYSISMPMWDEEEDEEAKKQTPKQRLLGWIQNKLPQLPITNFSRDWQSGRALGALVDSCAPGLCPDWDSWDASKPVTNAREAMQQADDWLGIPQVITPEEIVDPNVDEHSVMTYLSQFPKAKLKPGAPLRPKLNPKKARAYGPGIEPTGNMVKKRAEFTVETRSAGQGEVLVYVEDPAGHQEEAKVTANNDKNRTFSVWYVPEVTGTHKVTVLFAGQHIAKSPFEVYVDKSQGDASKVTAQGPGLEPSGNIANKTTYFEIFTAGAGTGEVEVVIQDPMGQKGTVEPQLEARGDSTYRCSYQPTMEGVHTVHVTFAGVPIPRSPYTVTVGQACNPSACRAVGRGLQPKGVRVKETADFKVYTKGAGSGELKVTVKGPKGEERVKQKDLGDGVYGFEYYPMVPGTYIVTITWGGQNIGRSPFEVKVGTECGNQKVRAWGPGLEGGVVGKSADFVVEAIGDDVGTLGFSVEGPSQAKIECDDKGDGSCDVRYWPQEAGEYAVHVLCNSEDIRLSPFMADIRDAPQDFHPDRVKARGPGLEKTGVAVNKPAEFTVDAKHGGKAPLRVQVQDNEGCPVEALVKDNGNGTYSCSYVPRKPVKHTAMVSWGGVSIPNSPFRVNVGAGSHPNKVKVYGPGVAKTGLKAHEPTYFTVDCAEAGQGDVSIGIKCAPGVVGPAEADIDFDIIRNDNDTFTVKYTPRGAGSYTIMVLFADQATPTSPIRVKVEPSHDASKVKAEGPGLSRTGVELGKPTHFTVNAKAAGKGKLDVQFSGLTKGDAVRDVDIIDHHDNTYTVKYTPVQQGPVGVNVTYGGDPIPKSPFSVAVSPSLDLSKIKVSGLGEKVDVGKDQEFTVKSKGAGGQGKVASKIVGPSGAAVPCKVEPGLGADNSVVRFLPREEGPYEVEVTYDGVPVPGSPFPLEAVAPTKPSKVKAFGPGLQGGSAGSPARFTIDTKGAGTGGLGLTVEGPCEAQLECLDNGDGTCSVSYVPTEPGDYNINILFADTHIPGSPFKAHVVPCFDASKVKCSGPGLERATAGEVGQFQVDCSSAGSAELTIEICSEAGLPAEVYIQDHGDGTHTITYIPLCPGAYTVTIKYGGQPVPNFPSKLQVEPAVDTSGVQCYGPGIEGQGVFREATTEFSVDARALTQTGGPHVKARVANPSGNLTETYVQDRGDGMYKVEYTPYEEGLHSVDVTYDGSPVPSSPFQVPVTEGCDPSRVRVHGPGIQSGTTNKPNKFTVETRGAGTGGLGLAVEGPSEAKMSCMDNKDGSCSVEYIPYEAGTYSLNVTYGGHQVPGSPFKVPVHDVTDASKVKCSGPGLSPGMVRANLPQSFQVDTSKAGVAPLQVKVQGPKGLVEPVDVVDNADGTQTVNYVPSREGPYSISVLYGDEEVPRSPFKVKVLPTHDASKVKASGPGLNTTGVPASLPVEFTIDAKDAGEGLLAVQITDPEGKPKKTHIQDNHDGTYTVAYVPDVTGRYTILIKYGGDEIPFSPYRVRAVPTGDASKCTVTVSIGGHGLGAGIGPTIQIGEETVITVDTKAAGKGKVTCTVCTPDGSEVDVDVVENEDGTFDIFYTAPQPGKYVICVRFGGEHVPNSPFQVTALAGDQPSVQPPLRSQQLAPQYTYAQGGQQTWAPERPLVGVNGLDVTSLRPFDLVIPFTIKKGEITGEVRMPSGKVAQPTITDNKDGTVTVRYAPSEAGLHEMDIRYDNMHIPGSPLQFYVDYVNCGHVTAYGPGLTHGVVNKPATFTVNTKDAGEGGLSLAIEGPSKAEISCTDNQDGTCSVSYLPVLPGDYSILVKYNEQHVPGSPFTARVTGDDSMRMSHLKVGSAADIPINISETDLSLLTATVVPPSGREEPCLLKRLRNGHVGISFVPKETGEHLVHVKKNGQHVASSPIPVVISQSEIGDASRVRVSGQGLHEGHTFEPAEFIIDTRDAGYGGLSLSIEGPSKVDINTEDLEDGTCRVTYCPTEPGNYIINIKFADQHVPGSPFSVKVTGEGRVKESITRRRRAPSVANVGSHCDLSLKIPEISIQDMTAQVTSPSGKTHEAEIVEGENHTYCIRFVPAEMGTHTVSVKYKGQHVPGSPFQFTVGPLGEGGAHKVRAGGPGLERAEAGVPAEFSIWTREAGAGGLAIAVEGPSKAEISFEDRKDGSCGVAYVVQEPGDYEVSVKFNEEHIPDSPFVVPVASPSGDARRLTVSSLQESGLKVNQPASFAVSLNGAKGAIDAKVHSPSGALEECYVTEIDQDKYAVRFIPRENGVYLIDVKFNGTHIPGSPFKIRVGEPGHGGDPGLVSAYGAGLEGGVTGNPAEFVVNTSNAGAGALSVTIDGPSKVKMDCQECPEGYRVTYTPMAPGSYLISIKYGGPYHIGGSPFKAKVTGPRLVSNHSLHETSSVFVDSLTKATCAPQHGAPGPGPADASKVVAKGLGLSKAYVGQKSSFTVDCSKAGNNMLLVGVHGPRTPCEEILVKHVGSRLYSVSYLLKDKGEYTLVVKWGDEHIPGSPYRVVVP
Sequence of UniProt P36969 (P36969 whole entry, looked up): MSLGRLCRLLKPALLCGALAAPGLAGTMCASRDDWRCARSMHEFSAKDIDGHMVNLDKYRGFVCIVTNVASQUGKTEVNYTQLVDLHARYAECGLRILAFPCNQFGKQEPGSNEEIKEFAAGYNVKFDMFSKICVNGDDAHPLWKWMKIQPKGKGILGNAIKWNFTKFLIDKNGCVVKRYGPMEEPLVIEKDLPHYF
Sequence of UniProt P00390 (P00390 whole entry, looked up): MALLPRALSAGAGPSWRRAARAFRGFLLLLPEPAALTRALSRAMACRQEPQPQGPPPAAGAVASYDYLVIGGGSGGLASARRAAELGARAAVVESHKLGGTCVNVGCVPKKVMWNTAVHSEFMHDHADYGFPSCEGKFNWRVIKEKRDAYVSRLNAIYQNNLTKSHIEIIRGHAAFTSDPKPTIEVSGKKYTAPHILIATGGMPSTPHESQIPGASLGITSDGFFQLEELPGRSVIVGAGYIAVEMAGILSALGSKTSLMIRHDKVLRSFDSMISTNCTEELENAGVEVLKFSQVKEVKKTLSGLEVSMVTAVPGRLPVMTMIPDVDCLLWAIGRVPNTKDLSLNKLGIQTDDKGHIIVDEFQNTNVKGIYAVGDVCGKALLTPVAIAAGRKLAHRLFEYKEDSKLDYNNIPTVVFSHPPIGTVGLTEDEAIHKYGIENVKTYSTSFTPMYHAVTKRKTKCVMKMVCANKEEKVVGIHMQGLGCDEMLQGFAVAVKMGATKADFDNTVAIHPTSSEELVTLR

Row | Target | log2 fold change (IRAK-1-4 Inhibitor I) | log2 fold change (ibrutinib) | log2 fold change [1] | log2 fold change (ralimetinib) | log2 fold change [2] | log2 fold change [3] | log2 fold change [4] | log2 fold change (pinometostat) | log2 fold change [5] | log2 fold change [6] | log2 fold change [7] | log2 fold change [8] | log2 fold change [9] | log2 fold change [10] | log2 fold change (Nexturastat A) | log2 fold change (vemurafenib) | log2 fold change [11] | log2 fold change [12] | log2 fold change (givinostat) | log2 fold change (barasertib)
1 | FBL (UniProt P22087) | -0.094 | 0.048 | -0.03 | 0.17 | 0.146 | 0.199 | 0.184 | 0.319 | -0.031 | 0.206 | -0.039 | 0.062 | -0.146 | -0.077 | 0.243 | -0.11 | -0.058 | 0.165 | 0.138 | -0.106
2 | GDE1 (UniProt Q9NZC3) | -0.052 | 0.031 | -0.009 | 0.02 | -0.033 | 0.067 | 0.049 | 0.054 | 0.106 | 0.266 | 0.022 | -0.004 | 0.012 | -0.059 | 0.02 | -0.033 | -0.009 | 0.064 | -0.052 | -0.049
3 | HHEX (UniProt Q03014) | 0.045 | 0.059 | 0.005 | -0.059 | -0.064 | -0.113 | 0.189 | -0.075 | 0.086 | -0.074 | -0.03 | 0.045 | -0.009 | -0.055 | 0.05 | -0.081 | 0 | 0.026 | -0.026 | -0.003
4 | HECTD1 (UniProt Q9ULT8) | -0.076 | -0.027 | 0.001 | 0.054 | -0.048 | -0.091 | 0.141 | 0.079 | 0.026 | -0.158 | 0.04 | -0.068 | 0.144 | -0.023 | 0.273 (active) | -0.04 | 0.126 | 0.054 | 0.038 | 0.048
5 | FYB1 isoform 3 (UniProt O15117) | 0.009 | -0.012 | -0.193 | 0.308 | 0.06 | -0.069 | 0.226 | 0.002 | -0.075 | 0.129 | 0.073 | 0.063 | 0.093 | 0.051 | 0.011 | -0.009 | 0.169 | -0.03 | 0.066 | 0.052
6 | HMG20A (UniProt Q9NP66) | -0.05 | 0.043 | -0.015 | 0.275 | 0.062 | 0.043 | -0.405 | 0.026 | -0.008 | 0.007 | -0.051 | -0.009 | -0.153 | -0.016 | 0.033 | 0.027 | 0.016 | 0.149 | 0.03 | 0.024
7 | GSR (UniProt P00390) | 0.037 | -0.005 | -0.011 | -0.021 | -0.015 | 0.082 | 0.023 | -0.05 | -0.005 | -0.003 | -0.011 | 0.022 | 0.016 | 0.007 | -0.073 | -0.027 | 0.02 | -0.026 | -0.253 (active) | -0.03
8 | FBXO6 (UniProt Q9NRD1) | -0.015 | 0.015 | -0.068 | 0.004 | -0.127 | 0.437 (active) | -0.046 | -0.021 | -0.043 | 0.068 | 0.006 | 0.006 | 0.048 | 0.026 | -0.04 | 0.044 | 0.014 | -0.01 | -0.093 | -0.008
9 | FLNA (UniProt P21333) | -0.046 | -0.111 | 0.031 | 0.035 | -0.086 | -0.112 | 0.049 | 0.081 | -0.017 | -0.027 | -0.03 | -0.049 | 0.015 | 0.006 | 0.092 | 0.021 | 0.075 | 0.044 | 0.092 | 0.019
10 | GABARAPL2 (UniProt P60520) | 0.107 | -0.018 | -0.076 | 0.008 | -0.028 | -0.269 (active) | -0.007 | -0.103 | 0.016 | -0.015 | -0.01 | 0.023 | 0.067 | 0.188 | -0.122 | 0.026 | 0.051 | -0.03 | 0.03 | 0.007
11 | GPX4 (UniProt P36969) | -0.026 | 0.065 | -0.005 | 0.01 | 0.003 | 0.099 | -0.462 (active) | -0.078 | 0.002 | 0.02 | -0.005 | -0.068 | 0.095 | 0.06 | -0.151 | -0.019 | 0.005 | -0.027 | -0.451 (active) | -0.012
12 | IFRD1 (UniProt O00458) | 0.033 | 0.058 | 0.203 | -0.014 | -0.002 | -0.035 | 0.168 | -0.029 | -0.095 | -1.05 (active) | 0.123 | 0.033 | 0.098 | -0.04 | -0.103 | 0.001 | 0.058 | -0.111 | -0.154 | -0.079
13 | GUK1 isoform 2 (UniProt Q16774) | -0.076 | -0.033 | -0.162 | 0.038 | -0.234 | -0.033 | 0.167 | -0.037 | -0.074 | 0.092 | 0.173 | -0.062 | -0.018 | 0.093 | -0.065 | 0.118 | -0.002 | 0.026 | 0.072 | -0.018
14 | GDPD1 (UniProt Q8N9F7) | 0.02 | -0.03 | 0.044 | 0.066 | -0.03 | 0.04 | 0.03 | -0.027 | -0.005 | -0.015 | 0.003 | -0.135 | 0.022 | -0.07 | -0.026 | 0.022 | -0.081 | 0.099 | -0.046 | 0.001
15 | GTF2B (UniProt Q00403) | -0.063 | -0.064 | -0.023 | 0.044 | -0.215 | -0.125 | 0.068 | 0 | -0.026 | 0.07 | -0.018 | -0.092 | 0.097 | 0.097 | -0.031 | 0.104 | 0.167 | 0.017 | 0.058 | 0.044
16 | HEATR5B (UniProt Q9P2D3) | -0.002 | 0.017 | 0.014 | 0.04 | -0.021 | -0.063 | 0.023 | 0.008 | 0.022 | 0.01 | 0.013 | 0.005 | 0.03 | 0.022 | 0.219 (active) | 0.019 | -0.014 | -0.024 | 0.07 | 0
